# FBW7 act = FBW7 E3 ligase activators, primary screen, biochemical, AlphaScreen, human | F-box/WD repeat-containing protein 7 (Homo sapiens), Q969H0 | AlphaScreen FBW7–phospho-cyclin E peptide binding, activator screen | normalized activity (activation), % at 26.1 µM | 650,000 compounds, 0.13% hits; in the data active means normalized activity above about 1.9%;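 further: purified mutant Fbw7 with reduced substrate affinity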
# GPR151 ag = activators of human GPR151, primary screen, cell-based, PathHunter beta-arrestin, luminescence; G-protein coupled receptor 151 (Homo sapiens), Q8TDV0; PathHunter beta-arrestin GPR151 cells; activation, % at 11.2 µM; 650,000 compounds, 1% hits; AID 1508602, 2020; in the data active means activation above about 4.9%;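 further: 0% = median of compound wells and 100% = cells with positive control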
# TEAD-YAP inh = TEAD-YAP interaction inhibition, primary screen, TEAD-YAP interaction inhibitor project, luminescence, HEK-TIYL cells. TEAD-Gal4/YAP UAS-luciferase luminescence. inhibition, % at 9.12 µM. 640,000 compounds, 1.4% hits; in the data active means inhibition above about 32%;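 further: 0% = median of test compound wells and 100% = reference inhibitor wells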
# MITF inh = MITF inhibitors, primary screen, biochemical, AlphaScreen, human; Microphthalmia-associated transcription factor (Homo sapiens), O75030; AID 1259374, 2018; inhibition, % at 2.6 µM; 650,000 compounds, 0.91% hits; AlphaScreen MITF homodimerization, bead proximity signal; in the data active means inhibition above about 50%;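 further: 0% = vehicle wells with protein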
# GPR151 confirm = GPR151 activators, triplicate retest, confirmation, cell-based, PathHunter beta-arrestin, luminescence | shares compounds with GPR151 ag | GPR151 PathHunter beta-arrestin cells, 90 min; % of EA-reagent control over plate median | activation, % at 11.2 µM | 6,700 tested, under 10 active;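 active means mean percent activation across replicates above the confirmation screen cutoff of 4.91%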
# GPR119 ag = GPR119 activators in beta-arrestin cells, counter-screen for GPR151 activator project, cell-based, PathHunter beta-arrestin, luminescence, triplicate; shares compounds with GPR151 ag; 90 min; 0 = compound-well median, 100 = enzyme-acceptor control; activation, % at 11.2 µM; 6,700 compounds, 0.3% hits;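 active means mean percent activation in the counterscreen above 29.09%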;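 further: counterscreen on off-target GPR119 to flag nonselective hits from the GPR151 activator screen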
# Target sequence (Q8TDV5 whole entry, looked up): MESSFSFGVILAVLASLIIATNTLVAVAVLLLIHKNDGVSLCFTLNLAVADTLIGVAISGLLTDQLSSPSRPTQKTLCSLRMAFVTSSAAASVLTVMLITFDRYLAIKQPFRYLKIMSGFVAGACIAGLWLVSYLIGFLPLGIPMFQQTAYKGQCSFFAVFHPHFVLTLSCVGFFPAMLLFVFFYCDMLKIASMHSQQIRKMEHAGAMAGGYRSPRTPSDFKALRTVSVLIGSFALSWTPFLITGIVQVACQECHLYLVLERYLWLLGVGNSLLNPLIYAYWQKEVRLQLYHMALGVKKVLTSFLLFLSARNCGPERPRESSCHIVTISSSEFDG
# An asterisk follows results filed as active; nt = no result shown. In the library only some 3.5% were active in any assay of this set; here they are far more common.
SMILES,FBW7 act,GPR151 ag,TEAD-YAP inh,MITF inh,GPR151 confirm,GPR119 ag
Cc1ccc(CN2CCc3nnc(CNC(=O)c4ccccc4)n3CC2)cc1,0,6.0*,5,6,0,5
O=c1c(-c2ccc(Cl)cc2)coc2cc(O)ccc12,0,-4,16,4,nt,nt
Cc1ccc(C(=O)N/N=C\C(Br)=C\c2ccccc2)cn1,0,5.8*,-19,-4,0,-1
Cc1ccc(-c2nc3ccccc3o2)cc1N,0,-5,-33,9,nt,nt
COC(=O)c1cc(NC(=O)c2ccc(F)cc2)c(=O)n2c(=O)c3c(C)c(C)sc3[nH]c12,0,5.4*,2,2,1,2
NC(=O)C1CCN(C(=O)C(=O)c2cn(CC(=O)N3CCCCCC3)c3ccccc23)CC1,0,6.2*,0,-18,-1,-2
COCc1nnc(NC(=O)C2CCCCC2)s1,0,6.4*,-7,13,-1,-10
CCOC(=O)c1c(NC(=O)COc2c(F)c(F)cc(F)c2F)sc2c1CCCC2,1,5.0*,8,13,1,9
NC(=O)CCN(CCC(N)=O)S(=O)(=O)c1ccc(Br)cc1,0,1,2,-2,nt,nt
COc1ccc2c(c1)-c1cc(Cl)ccc1S(=O)(=O)N2S(=O)(=O)c1ccc(C)cc1,0,0,2,5,nt,nt
COc1cc(C(=O)NNC(=O)c2cccc(Cl)c2)cc(OC)c1OC,0,4,5,0,nt,nt
COc1cc(CN2CCN(Cc3cccc(C)c3)CC2)cc(OC)c1,0,1,-10,42,nt,nt
FC(F)(F)c1ccc(Cn2cnc3c(Nc4ccc(N5CCOCC5)cc4)nc(-c4csc5ccccc45)nc32)cc1,0,0,3,7,nt,nt
Cc1cccc(NC(=O)CCN2CCN(C/C=C/c3ccccc3)CC2)c1,1,4.9*,2,17,0,-6
Cc1cc(C(=O)NCC2CCCN(Cc3cnc(C)s3)C2)no1 (stereo not drawn),0,0,9,8,nt,nt
CCCCCOC(=O)C1=C(C)NC2=C(C(=O)CCC2)C1c1cc(Br)c(O)c(OCC)c1 (stereo not drawn),0,5.5*,2,9,-1,-3
CCCCOc1ccc(C(=O)NCCS(=O)(=O)N2CCN(c3ccccn3)CC2)cc1,0,-1,7,-6,nt,nt
COc1ccc(NC(=O)C2CCC(Cn3c(=S)[nH]c4ccccc4c3=O)CC2)cc1 (stereo not drawn),0,7.0*,-11,-6,0,-11
O=C(Nn1c(=S)[nH]c2ccsc2c1=O)c1ccccc1,0,5.0*,-22,6,1,13
O=C(Nc1cccs1)Nc1ccccc1NC(=O)c1ccccc1F,0,0,-39,11,nt,nt
COc1ccc2c(=O)c3c(oc2c1)C(=O)N(CCCN1CCOCC1)C3c1ccccn1 (stereo not drawn),-1,1,-7,-10,nt,nt
COc1ccccc1Nc1ncc(C(=O)NCCC(C)C)c2ccccc12,0,0,-7,14,nt,nt
COc1ccc(C(=O)NC(C)(C)CC(C)(C)C)cc1[N+](=O)[O-],0,6.6*,-10,11,0,0
Cc1ccc(C(=O)COC(=O)CN2C(=O)C3C4C=CC(C4)C3C2=O)cc1[N+](=O)[O-] (stereo not drawn),0,13*,3,1,0,10
Cc1oc2cc(O)ccc2c(=O)c1-c1ccc2c(c1)OCCO2,0,-1,-13,10,nt,nt
SMILES,FBW7 act,GPR151 ag,TEAD-YAP inh,MITF inh,GPR151 confirm,GPR119 ag
COc1ccc(/C=C2\N=C(c3cccc(I)c3)OC2=O)cc1[N+](=O)[O-],0,14*,1,-4,1,-6
CN(Cc1ccc(OCC(O)CN2CCc3ccccc3C2)cc1)Cc1nccs1 (stereo not drawn),0,5.6*,-3,-18,-1,-15
COc1ccc(Nc2c(-c3ccc(SC)cc3)nc3cnccn23)cc1,0,0,2,4,nt,nt
C=CCc1ccccc1OCCOc1ccc(/C=C2/C(=N)N3N=C(CC(C)C)SC3=NC2=O)cc1,0,-1,-18,13,nt,nt
NC(c1ccc(F)cc1)c1nc2ccc(-c3ccncc3)cc2[nH]1 (stereo not drawn),-2,0,-21,40,nt,nt
Cc1cccc(NC(=O)C2CCCN(S(=O)(=O)c3ccc4[nH]c(=O)ccc4c3)C2)n1 (stereo not drawn),0,5.3*,3,6,0,-13
Cc1ccc(CNS(=O)(=O)c2cc(C(=O)Nc3ccc(C(C)C)cc3)ccc2F)cc1,0,5.8*,4,13,1,7
COc1cc(Br)cc2c1OC(c1ccc3c(c1)OCO3)C([N+](=O)[O-])=C2 (stereo not drawn),0,-1,-22,10,nt,nt
CC1(C)CC(=O)C2=C(C1)Nc1ncnn1C2c1ccccc1F (stereo not drawn),0,1,-4,-5,nt,nt
N#CCSc1nc2cc(C(=O)N3CCCC3)ccc2c(=O)n1-c1ccccc1,0,0,-7,12,nt,nt
C/C(=N\NC(=O)CCc1ccccc1)c1ccncc1,0,7.2*,-10,-14,0,1
O=C1c2ccccc2C(=O)N1OS(=O)(=O)c1ccc(Cl)cc1,1,17*,2,14,0,4
O=C(c1ccncc1)N1CC[C@@H]2[C@H](CCCN2C(=O)C(c2ccccc2)C2CCCC2)C1 (stereo partly drawn),0,-1,-10,0,nt,nt
O=C(Nc1c[nH]c(=O)[nH]c1=O)c1ccc(N2C(=O)C3C4C=CC(C4)C3C2=O)cc1 (stereo not drawn),0,6.7*,4,15,0,6
O=C(CSc1nc(=O)n(CCO)c2c1CCCC2)N1CCCc2ccccc21,0,-1,4,-12,nt,nt
CCC(C)N(C(=O)c1csnn1)C(C(=O)NCc1ccc(F)cc1)c1ccco1 (stereo not drawn),1,7.2*,-11,-5,1,4
CC(C)=CCN1CCc2nnc(CNC(=O)c3ccccn3)n2CC1,0,0,0,3,nt,nt
Oc1ccc(CCNc2nc(NCc3cccnc3)nc3c2ncn3-c2ccsc2)cc1,0,0,1,-252,nt,nt
CCC(C)NCc1c(C(=O)O)n(Cc2ccc(F)cc2Cl)c2ccccc12 (stereo not drawn),0,0,-4,-214,nt,nt

# Screens from PubChem.
